# Most compounds without a hit are left out; they make up all but 4.5% or so of the library.
# Rtt109 HAT inh: inhibitors of C. albicans Rtt109/Vps75 HAT, primary screen, biochemical, ThioGlo CoA-SH fluorescence, plate reader; purified Rtt109/Vps75, 4 h; 0.16% of 330,000 active; AID 540336, 2011; inhibition, % at 34.9 µM;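 active = inhibition of at least 50% in every replicate; inconclusive = best replicate reaches 50% inhibition but some replicates fall short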
# Rce1 inhib: yeast Rce1p protease inhibitors, primary screen, biochemical, fluorescence, cell-free homogeneous; CAAX prenyl protease 2 (Saccharomyces cerevisiae (strain ATCC 204508 / S288c)), Q03530; 0.27% of 290,000 active; calls only; yeast membranes, quenched prenylated peptide cleavage fluorescence;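 active = fall in fluorescence gain of 50% or more versus controls, with final raw signal at or below 3038400; inconclusive = same 50% fall but final raw signal above 3038400; inactive = fall in fluorescence gain under 50%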;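 note: plate controls were neutral control wells for no effect and wells lacking membranes for full effect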
# Target sequence (Q03530 whole entry, looked up): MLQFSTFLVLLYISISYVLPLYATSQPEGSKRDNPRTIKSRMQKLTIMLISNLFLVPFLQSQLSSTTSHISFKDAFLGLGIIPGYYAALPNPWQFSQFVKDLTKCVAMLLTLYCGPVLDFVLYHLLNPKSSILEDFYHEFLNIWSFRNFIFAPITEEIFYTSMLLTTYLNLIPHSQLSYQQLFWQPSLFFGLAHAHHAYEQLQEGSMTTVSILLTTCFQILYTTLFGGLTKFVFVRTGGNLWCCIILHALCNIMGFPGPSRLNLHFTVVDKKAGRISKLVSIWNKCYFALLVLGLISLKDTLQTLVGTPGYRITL
# HDAC3 inhib: HDAC3 deacetylase inhibitors, primary screen, biochemical, fluorescence, cell-free homogeneous; inhibition, % at 8.3 µM; AID 2718, 2010; 0.15% of 320,000 active; Histone deacetylase 3 (Homo sapiens), O15379; recombinant HDAC3, fluorogenic peptide/trypsin coupled; in the data active = inhibition above about 26%, passing the limit was not always enough; inconclusive = no clear call, values can overlap the other calls
# ALR H2O2 inh: inhibitors of human ALR sulfhydryl oxidase, primary screen, biochemical, H2O2 detection, HRP-luminol luminescence, single point; FAD-linked sulfhydryl oxidase ALR (Homo sapiens), P55789; purified ALR, DTT oxidation; inhibition, % (concentration not given with the values); 3.8% of 290,000 active;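 active = mean replicate inhibition above about 79%, with every replicate also reaching it, limit read from the data; inconclusive = only one of the two criteria met; inactive = mean below limit and not every replicate reaching it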
# GRK2 inh: compounds blocking aptamer binding on GRK2 – biochemical, human GRK2, bead flow cytometry, HTS, primary screen; Beta-adrenergic receptor kinase 1 (Homo sapiens), P25098; FAM-aptamer displacement from GRK2; inhibition of aptamer binding, % at 10 µM; 0.59% of 330,000 active; AID 488847, 2010;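 active = inhibition of aptamer binding above 40%, roughly 3 SD of noise, on plates passing a quality check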;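 note: median bead fluorescence of bound FAM aptamer so fluorescent compounds give negative values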
# Efflux pump mplx: inhibitors of Candida efflux pumps in yeast, primary screen, S. cerevisiae, Nile Red, multiplex. S. cerevisiae Candida pump triplex. 0.44% of 330,000 active. inhibition, % at 10 µM. AID 485275, 2010;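 active = plate passing quality check with inhibition over a set limit, or well fluorescence over plate mean plus 4 SD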;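 note: Nile Red retained in pooled yeast measured as flow cytometry median fluorescence; 0% = buffer negative control and 100% = Enniatin B positive control; higher means more Nile Red kept so more efflux inhibition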
# * hit, by the source's call; i = inactive; ? = inconclusive; nt = no result shown; + = active, no number.
SMILES,Rtt109 HAT inh,Rce1 inhib,HDAC3 inhib,ALR H2O2 inh,GRK2 inh,Efflux pump mplx
C=CCOc1ccc(CNC(C)(C)CO)cc1OCC,-19.8,i,6.9,-10.5,0.0,-0.1
Cc1cccc(Cc2ncc(C(F)(F)F)cc2Cl)c1,-9.4,i,-0.1,0.7,0.0,-0.1
CC(C)NC(=O)c1cccc(NC(=O)CC2SC(N3CCCCC3)=NC2=O)c1 (stereo not drawn),-1.5,nt,nt,nt,nt,nt
S=c1[nH]nc(CSc2nc3ccccc3s2)o1,-4.6,i,-4.3,99.1*,0.0,0.1
COc1ccc(-c2csc(NC(=O)CSc3nc(C)nc4sc(C(=O)O)c(C)c34)n2)cc1,-6.1,i,-4.0,99.0*,1.0,0.2
CC1CCN(CCCn2c(=S)[nH]c3ccc(N4CCOCC4)cc3c2=O)CC1,3.7,i,10.1,85.3*,0.0,0.0
O=C(NCc1ccco1)c1cccs1,-3.8,i,-3.2,nt,4.0,0.0
COc1cc(/C=N/NC(=O)Cn2nnc3ccccc32)ccc1O,nt,i,6.4,92.2*,7.0,-0.2
C=CCn1cnc2c(nnn2-c2ccc(C)c(C)c2)c1=O,-5.3,i,-1.9,29.7,0.0,-0.3
COc1ccccc1-c1nnc(SCC(=O)Nc2ccc(N3CCOCC3)cc2)n1N,1.3,nt,4.4,29.0,2.0,0.0
CN(C)c1ccc(C(c2nnnn2C(C)(C)C)N2CCN(C(=O)c3ccco3)CC2)cc1 (stereo not drawn),11.1,i,10.4,90.3*,5.0,0.2
COC(=O)CCN(C)CCC(=O)OC,13.0,i,2.3,96.0*,0.0,-0.1
CCC(NC(=O)c1cc(COc2ccc(Cl)cc2OC)on1)c1ccncc1 (stereo not drawn),-0.3,i,-4.0,-2.4,1.0,-0.4
Cc1cc(-c2ccc(N=Nc3c(S(=O)(=O)O)cc4cc(S(=O)(=O)O)cc(N)c4c3O)c(C)c2)ccc1N=Nc1c(S(=O)(=O)O)cc2cc(S(=O)(=O)O)cc(N)c2c1O,nt,nt,13.5,nt,98.0*,-0.1
CCc1c(O)nc(SCC(=O)Nc2nc3ccccc3s2)n(-c2ccccc2)c1=O,1.7,i,5.0,96.5*,2.0,0.1
COc1ccc(Cl)cc1C(=O)O/N=C(\N)c1ccccn1,14.5,nt,-1.1,6.6,0.0,0.0
Nc1nc(CSc2ncn(-c3ccccc3)n2)cs1,0.6,i,8.5,97.9*,0.0,0.0
Cc1csc(SCCn2c(N3CCN(c4ccccc4)CC3)nc3c2c(=O)[nH]c(=O)n3C)n1,-5.8,i,-3.9,98.5*,0.0,0.0
Cc1ccc(NC(=O)CN(C)S(=O)(=O)c2cccc3cccnc23)cc1,3.7,i,-0.3,95.3*,3.0,0.3
NC(=O)C1C(=O)c2ccccc2C1(C[N+](=O)[O-])c1ccccc1 (stereo not drawn),6.6,nt,nt,nt,nt,nt
COC(=O)[C@]1(Cc2ccccc2)N[C@H](CN(C)C(=O)c2ccc(F)cc2)[C@@H]2C(=O)N(C)C(=O)[C@@H]21,4.3,nt,nt,nt,0.0,0.3
COc1cc(NC(=O)CSc2c3c(nc4ccccc24)CCC3)cc(OC)c1OC,28.3,i,4.8,98.4*,6.0,-0.3
COc1ccc(OC)c(C2NC(=O)c3sc(=S)n(-c4ccccc4)c3N2)c1 (stereo not drawn),3.7,i,5.3,18.7,0.0,0.2
COc1ccc(C(c2c[nH]c3ccccc23)c2c[nH]c3ccccc23)cc1O,-0.8,i,-2.0,87.9*,1.0,-0.2
O=c1[nH]n2c(=O)c3c([nH]c2c1N=Nc1cccc(Cl)c1)CCC3,12.9,i,-0.1,35.2,12.0,0.4
CCn1cc(C(=O)NC(=S)Nc2ccccc2[N+](=O)[O-])cn1,-2.9,i,1.8,98.8*,4.0,0.2
COc1cc(C)c(NC(=S)Nc2cccc(Cl)c2C)cc1OC,-7.1,i,10.1,91.1*,18.0,0.7
COc1cc(/C=N/NC(=O)C2COc3ccccc3O2)ccc1O (stereo not drawn),-12.3,i,0.9,99.1*,6.0,0.0
Cc1nc(NC(=O)CSC2=NCCS2)sc1C(=O)N(C)C,-7.5,i,4.3,98.6*,1.0,0.0
COc1cc(C(=O)OCCN2CCCCC2)ccc1O,7.9,i,2.8,50.1,2.0,0.6
